# Bioassay records: PubChem, Broad Institute
# Only a selection was taken, and hits are over-represented in it overall.
# Tgondii IFNg – inhibitors of Toxoplasma gondii growth with IFN-gamma | Toxoplasma gondii growth in IFN-gamma-treated host cells; stronger effect = lower value | activity change, negative = inhibition, % (test concentration not listed) | 69,000 compounds, 3.8% hits | AID 1259416; in the data active = activity change below about -70%, passing the limit was not always enough;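 note: host cells are HeLa cells infected with Toxoplasma gondii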
# * = called active by the depositor; i = inactive; ! = a repeat was not active.
SMILES,Tgondii IFNg
C[C@@H]1CCCCO[C@H](CN(C)Cc2ccc(Cl)c(Cl)c2)[C@@H](C)CN([C@H](C)CO)C(=O)c2cc(NS(=O)(=O)c3cccs3)ccc2O1,105.9
CC(CN1CCOCC1)NC(=O)c1cc(-c2ccc(Cl)cc2)n(C)n1 (stereo not given),-2.2
COc1cccc(CC2CC(c3ccccc3)=NO2)c1OCc1c(Cl)cccc1Cl (stereo not given),-96.4*
CCOc1ccc(S(=O)(=O)N(C)Cc2nc(-c3ccc(C)cc3)oc2C)cc1,3.0
O=C(Nc1cccc2ccccc12)OC1CCS(=O)(=O)C1 (stereo not given),27.7
O=C1N(Cc2cccnc2)C(=O)C2(CCN(Cc3cc4ccccc4o3)CC2)N1CCc1ccccc1,-85.9*
CCOC(=O)Nc1nc2ccccc2[nH]1,21.7
CCOC(=O)Cc1ccc(NC(=O)N2CCC3(CC2)c2cccn2-c2ccc(C)cc2N3CC)cc1,-35.1
Cc1ccc(S(=O)(=O)NCCc2csc(-c3ccc(Cl)cc3)n2)cc1,-64.6
O=C(Cc1nc2ccc(Cl)cc2[nH]1)N1CCn2cncc2C1,21.6
CSc1cccc(NC(=O)Nc2ccc(-c3nc(-c4ccc(C)cc4)co3)cc2)c1,35.0
Oc1[nH]c2ccccc2c1N=Nc1ccccc1,195.1
Cc1nc(C)c(CN2CCC(CNS(C)(=O)=O)C2)s1 (stereo not given),23.7
Cc1ccnc(CC(C)N(C)C(=O)c2ccc3[nH]ccc3c2)c1 (stereo not given),4.3
Cc1cc(C)c2c(n1)sc1c(=O)oc(C)nc12,13.9
COc1ccc(Br)cc1CNC(=O)c1nc(Nc2ccc(C)cc2)c2ccccc2n1,-47.4
Cc1nc(NS(C)(=O)=O)sc1C(=O)N[C@@H]1CCC(=O)N[C@H]1c1cccs1,22.9
Cc1cccc(Cn2c(CN)n[nH]c2=O)c1,-6.2
CCCn1cnnc1CN(C)C(=O)c1cc2ccccc2s1,2.9
CCCc1nnc(NC(=O)C2CC(=O)N(CCc3c[nH]c4ccc(Cl)cc34)C2)s1 (stereo not given),-91.5*
CCc1ccccc1S(=O)(=O)N1CCc2nc(-c3ccc(OC)cc3)sc2C1,-92.1*
c1ccc(C2CN(CC3CCOC3)CC23CCCC3)cc1 (stereo not given),-8.3
Cc1ccc(-c2cc(C3CCN(C(=O)c4ccn[nH]4)C3)ccn2)c2cccnc12 (stereo not given),-6.4
Clc1ccccc1Cn1nnc2c(Sc3nc4ccccc4s3)ncnc21,73.4
O=C(OCC(O)CNC12CC3CC(CC(C3)C1)C2)C12CC3CC(CC(C3)C1)C2 (stereo not given),-88.6*
SMILES,Tgondii IFNg
O=C(Nc1ccccc1F)c1nc(Nc2ccc(Cl)cc2)c2ccccc2n1,39.9
CCOc1ccc(-c2nc3c(s2)CN(S(=O)(=O)c2cc(C)cc(C)c2)CC3)cc1,-95.1*
C[C@@H]1CN(C(=O)c2cccs2)C[C@@]12CCN(c1cccnc1)C2=O,10.3
O=C(c1cc2cccnc2n(Cc2ccccc2F)c1=O)N1CCN(c2cccc(Cl)c2)CC1,-63.3
CNCC[C@H](Oc1cccc2ccccc12)c1cccs1,19.0
Cc1onc(-c2ccccc2)c1CNC(=O)NC1CCN(C(=O)OCc2ccccc2)CC1,-82.0*
Cc1nc(-c2nnc(SCc3ccc(C(F)(F)F)cc3)o2)cs1,-67.7
CCc1nc(CN2CCCC(C(=O)Nc3ccccc3-c3ccc(OC)cc3)C2)c(C)[nH]1 (stereo not given),-11.2
S=C(NCc1ccccc1)Nc1ccc(Br)cc1,66.4
COc1cc(N2CCC3(CCN(Cc4csc(C)n4)C3=O)C2)ncn1 (stereo not given),-4.2
COC(=O)c1c(NCCc2c[nH]c3ccccc23)c2ccccc2[nH]c1=O,-89.1*
C[C@@H]1CCCCO[C@H](CN(C)S(=O)(=O)c2ccc(Cl)cc2)[C@@H](C)CN([C@H](C)CO)C(=O)c2cc(NC(=O)Nc3ccc(C(F)(F)F)cc3)ccc2O1,45.1
Cc1cccc2cc(C#N)c(SCC(=O)N3CCCc4ccccc43)nc12,-37.6
COc1ccc(Cn2c(-c3ccncc3)n[nH]c2=O)cc1,-3.8
COc1ccc(-c2cc(C(=O)NCc3ccccc3)c3ccccc3n2)cc1,38.4
Clc1ccc(CSc2nnc(-c3c[nH]c4ccccc34)o2)cc1,-57.9
Cc1nn(C)cc1C(=O)N1CCCC(c2ccc(Cc3c(F)cccc3F)cn2)C1 (stereo not given),-0.8
CCCN(c1cccc(Cl)c1)c1nc(C(=O)OCC)nc2ccccc12,-11.9
C=CC[C@H]1CC(C)=C[C@H](CC=C)N1C(=O)CCN1CCCC1=O,-29.9
COc1ccccc1C(=O)Nc1ccc(-c2nc(Cn3cc(C)cn3)c(C)o2)cc1,15.3
Cc1oc(C2CCN(C(=O)CCCc3ccccc3)CC2)nc1C(=O)N1CCSCC1,-6.0
COc1ccc(S(=O)(=O)N2CCc3nc(-c4ccc(OC)c(OC)c4)sc3C2)cc1,-32.1
COc1ccc(C2CCCN2C(=O)C(C)N2C(=O)C3C4C=CC(C4)C3C2=O)cc1OC (stereo not given),24.6
COc1ccc(-c2nc3c(s2)CN(C(=O)Nc2ccc(C)c(C)c2)CC3)cc1,-94.8*
